Measurements published in PubChem BioAssay.
Calls of active or inactive are those of the source.

Legend:
[1] = optical density shifts of acrAB sulA E. coli – strain DRC41, OD650, 48 h, E. coli filamentation inducer project, primary screen (AID 1152); details: higher = more signal, called active from +8 up or from −8 down;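 further: E. coli MC1000 strain DRC41 lacking acrAB efflux pump and sulA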
[2] = probe aLefty1 binding on compound microarray – biochemical, small-molecule microarray, 635/667 nm fluorescence, primary screen (AID 1153); details: higher = more signal;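 further: score merges spot fluorescence with signal-to-noise ratio from the scanned slide images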
[3] = plasmodial surface anion channel blockers, osmotic lysis – cell-based, P. falciparum Indochina, OD700, 1 h, primary screen (AID 1154); details: P. falciparum Indochina infected RBC osmotic lysis, higher = more signal, called active from +8 up or from −8 down
[4] = plasmodial surface anion channel blockers, osmotic lysis – cell-based, P. falciparum Indochina, OD700, 2 h, primary screen (AID 1155);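 further: lysis reports solute entry through the parasite surface anion channel PSAC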; details: P. falciparum Indochina infected erythrocytes, higher = more signal, called active from +8 up or from −8 down
[5] = changes in parasitized red cell lysis, either direction – P. falciparum Indochina, OD700, 3 h, PSAC antagonist project, primary screen (AID 1156); details: P. falciparum-infected erythrocytes, osmotic lysis, higher = more signal, called active from +8 up or from −8 down
[6] = plasmodial surface anion channel blockers, osmotic lysis – cell-based, P. falciparum Indochina, OD700, 18 h, primary screen (AID 1157); details: P. falciparum Indochina infected erythrocytes, osmotic lysis OD700, 18 h; higher = more signal, called active from +8 up or from −8 down
[7] = S6 kinase pathway phospho-S6 level changes – cell-based, A549, cytoblot, luminescence, serum-stimulated, primary screen (AID 1158); details: 5 h, higher = more signal;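 further: serum-stimulated A549 lung adenocarcinoma cells; signal is phosphorylated S6 detected by cytoblot immunostaining with HRP secondary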
[8] = biological target: NADPH oxidase 2 (Homo sapiens) (UniProt P04839); experiment: compounds shifting NOX2 Amplex Red fluorescence – cell-based, HEK293-NOX2, PMA-stimulated, NOX inhibitor project, primary screen (AID 1159); details: 45 min, higher = more signal, called active from +8 up or from −8 down; further: test concentration not given here
[9] = biological target: NADPH oxidase 4 (Homo sapiens) (UniProt Q9NPH5); experiment: compounds shifting NOX4 Amplex Red fluorescence – cell-based, HEK293-NOX4, tetracycline-induced, NOX inhibitor project, primary screen (AID 1160); details: HEK293-NOX4, Amplex Red H2O2 fluorescence, 45 min; higher = more signal, called active from +8 up or from −8 down
[10] = biological target: NADPH oxidase 5 (Homo sapiens) (UniProt Q96PH1); experiment: compounds shifting NOX5 Amplex Red fluorescence – cell-based, HEK293-NOX5, NOX inhibitor project, primary screen (AID 1161); details: HEK293-NOX5, ionomycin, 45 min, higher = more signal
Sequence of NADPH oxidase 5 (Homo sapiens) (Q96PH1 whole entry, looked up): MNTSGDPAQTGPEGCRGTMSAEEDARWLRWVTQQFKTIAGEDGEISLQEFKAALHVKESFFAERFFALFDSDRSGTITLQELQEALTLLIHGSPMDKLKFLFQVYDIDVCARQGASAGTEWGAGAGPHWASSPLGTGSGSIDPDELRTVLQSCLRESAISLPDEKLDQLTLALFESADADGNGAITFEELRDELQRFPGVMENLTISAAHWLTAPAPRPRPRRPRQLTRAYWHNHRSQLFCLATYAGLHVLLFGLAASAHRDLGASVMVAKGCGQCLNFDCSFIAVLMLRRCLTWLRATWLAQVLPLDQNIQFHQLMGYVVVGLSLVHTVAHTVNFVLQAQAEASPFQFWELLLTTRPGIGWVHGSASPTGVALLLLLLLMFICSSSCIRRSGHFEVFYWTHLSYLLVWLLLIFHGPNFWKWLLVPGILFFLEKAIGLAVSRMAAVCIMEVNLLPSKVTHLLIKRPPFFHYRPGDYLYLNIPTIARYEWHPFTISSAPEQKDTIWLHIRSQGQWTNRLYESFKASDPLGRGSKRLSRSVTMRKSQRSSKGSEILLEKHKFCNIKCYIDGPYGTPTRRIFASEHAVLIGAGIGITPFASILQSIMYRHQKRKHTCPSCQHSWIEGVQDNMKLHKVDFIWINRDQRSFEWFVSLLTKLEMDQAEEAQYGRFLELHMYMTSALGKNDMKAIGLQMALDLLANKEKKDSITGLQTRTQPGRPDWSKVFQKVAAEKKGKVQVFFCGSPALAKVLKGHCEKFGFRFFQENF

Sequence of NADPH oxidase 4 (Homo sapiens) (Q9NPH5 whole entry, looked up): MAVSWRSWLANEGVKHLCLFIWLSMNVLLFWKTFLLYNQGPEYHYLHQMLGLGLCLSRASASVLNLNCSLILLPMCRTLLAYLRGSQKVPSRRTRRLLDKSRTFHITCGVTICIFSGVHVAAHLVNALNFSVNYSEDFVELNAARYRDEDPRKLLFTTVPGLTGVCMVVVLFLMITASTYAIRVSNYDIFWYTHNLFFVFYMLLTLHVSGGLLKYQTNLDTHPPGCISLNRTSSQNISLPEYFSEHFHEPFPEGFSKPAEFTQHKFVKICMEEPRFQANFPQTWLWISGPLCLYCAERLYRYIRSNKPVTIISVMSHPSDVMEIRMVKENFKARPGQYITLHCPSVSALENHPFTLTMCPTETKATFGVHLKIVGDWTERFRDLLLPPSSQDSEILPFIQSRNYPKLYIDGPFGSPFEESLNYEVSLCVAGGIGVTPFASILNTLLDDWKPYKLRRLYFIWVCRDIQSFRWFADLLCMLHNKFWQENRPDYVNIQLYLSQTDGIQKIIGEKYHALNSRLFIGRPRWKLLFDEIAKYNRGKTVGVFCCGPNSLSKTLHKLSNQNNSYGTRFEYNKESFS
Sequence of NADPH oxidase 2 (Homo sapiens) (P04839 whole entry, looked up): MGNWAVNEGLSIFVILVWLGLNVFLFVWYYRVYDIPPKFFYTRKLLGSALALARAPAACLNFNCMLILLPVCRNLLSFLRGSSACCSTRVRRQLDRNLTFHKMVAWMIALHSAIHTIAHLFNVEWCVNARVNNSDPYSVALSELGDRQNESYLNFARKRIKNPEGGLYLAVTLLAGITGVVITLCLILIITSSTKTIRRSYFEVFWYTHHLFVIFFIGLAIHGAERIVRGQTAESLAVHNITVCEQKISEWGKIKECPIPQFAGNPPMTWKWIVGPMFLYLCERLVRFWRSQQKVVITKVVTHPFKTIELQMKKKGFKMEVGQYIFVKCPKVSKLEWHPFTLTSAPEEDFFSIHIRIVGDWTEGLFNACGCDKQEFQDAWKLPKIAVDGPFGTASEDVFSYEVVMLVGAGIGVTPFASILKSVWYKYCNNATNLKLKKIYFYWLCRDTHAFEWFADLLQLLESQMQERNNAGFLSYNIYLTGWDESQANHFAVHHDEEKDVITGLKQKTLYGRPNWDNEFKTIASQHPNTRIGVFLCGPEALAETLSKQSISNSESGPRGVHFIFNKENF

SMILES | z-score [1] | composite z-score [2] | z-score [3] | z-score [4] | z-score [5] | z-score [6] | z-score [7] | z-score [8] | z-score [9] | z-score [10]
COc1ccc(CCNC(=O)[C@@H]2c3ccccc3C(=O)N(C3CCCCC3)[C@H]2c2ccc(CO)cc2)cc1 | -0.71 (inactive) | -0.0149 | 2.58 (inactive) | 0.163 (inactive) | 1.71 (inactive) | 0.0567 (inactive) | 0.491 | -0.415 (inactive) | -0.546 (inactive) | -2.31
COc1cc2c(cc1O)C=[N+](Cc1sc3ccccc3c1Cl)CC2 | -0.569 (inactive) | 0.065 | 5.58 (inactive) | 2 (inactive) | -0.703 (inactive) | 1.58 (inactive) | -0.336 | -3.84 (inactive) | -2.35 (inactive) | -4.02
[N-]=[N+]=Nc1ccccc1C[C@@]1(C(=O)NCCN2CCOCC2)N=C(c2ccc(OCCCO)cc2)O[C@@H]1c1ccccc1N=[N+]=[N-] | -0.374 (inactive) | 0.632 | 30.8 (active) | 30.8 (active) | 2.72 (inactive) | 2.78 (inactive) | -0.26 | -2.91 (inactive) | -0.157 (inactive) | -1.6
CC(=O)NCCCC[C@@H]1NC(=O)[C@@H]2C[C@H](C(=O)NCCCCCN)[C@H](c3cccc(OCCO)c3)N2C1=O | 2.26 (inactive) | -0.22 | 2.03 (inactive) | -0.543 (inactive) | 1.98 (inactive) | -1.27 (inactive) | 4.55 | 1.14 (inactive) | 1.06 (inactive) | 1.74
CCOC(=O)C[C@H]1[C@H](OC(=O)c2ccc(-c3ccccc3)cc2)[C@@H](NC(=O)CC(C)C)c2cc(OCCCO)ccc2N1C(=O)c1ccc2ccccc2n1 | -0.0672 (inactive) | -0.274 | 2.19 (inactive) | 0.0409 (inactive) | 0.457 (inactive) | 0.238 (inactive) | 0.2 | -1.89 (inactive) | 0.452 (inactive) | -0.0775
COC(=O)[C@@]1(Cc2ccc(F)cc2)[C@H]2c3cc(C(=O)N4CCCC4)n(Cc4ccc(C)c(F)c4F)c3C[C@H]2CN1C(=O)c1ccccc1 | -1.31 (inactive) | 0.746 | 5.03 (inactive) | 0.806 (inactive) | 0.598 (inactive) | 1.06 (inactive) | -0.389 | -4.01 (inactive) | -7.95 (inactive) | -7.01
CCCC[C@@H]1C[C@H]1[C@@H](NC(=O)c1cccs1)c1ccccc1C(F)(F)F | -1.04 (inactive) | 0.294 | 1.89 (inactive) | 1.12 (inactive) | -0.37 (inactive) | 0.544 (inactive) | -0.423 | -1.39 (inactive) | -3.14 (inactive) | -0.173
CO[C@H]1O[C@H](CO)[C@@H](OC(=O)Nc2ccc3c(c2)OCO3)[C@H](OC(=O)Nc2ccc3c(c2)OCO3)[C@@H]1OC(=O)Nc1ccc2c(c1)OCO2 | -0.53 (inactive) | 0.26 | 11 (active) | 1.62 (inactive) | 1.55 (inactive) | 0.742 (inactive) | -0.563 | -1.32 (inactive) | -1.19 (inactive) | -1.57
CC(C)N1C(=O)C[C@@](C(=O)NC2CC2)(c2ccc([N+](=O)[O-])cc2)[C@H]1c1ccc(CO)cc1 | 1.3 (inactive) | -0.231 | 2.45 (inactive) | -0.224 (inactive) | 2.85 (inactive) | -0.9 (inactive) | 2.28 | -0.281 (inactive) | -1.89 (inactive) | -1.78
COC(=O)[C@@]1(Cc2ccc(F)cc2)[C@H]2c3cc(C(=O)N(C)C)n(Cc4ccc(OC(F)(F)F)cc4)c3C[C@H]2CN1C(=O)c1ccccc1 | -1.4 (inactive) | 0.651 | -0.0341 (inactive) | 0.673 (inactive) | -0.0751 (inactive) | 0.692 (inactive) | -0.139 | 0.195 (inactive) | -0.44 (inactive) | 0.205
C=CCN1C(=O)[C@]2(CCS(=O)(=O)c3ccccc3)N=C(c3ccc(OCCCO)cc3)O[C@@H]2c2ccccc21 | 0.836 (inactive) | 0.303 | 29.1 (active) | 23.3 (active) | 1.29 (inactive) | 4.76 (inactive) | 1.76 | -0.428 (inactive) | 0.835 (inactive) | 1.28
O=C1C2C=CC(C(O)c3ccco3)N(Nc3ccccc3F)C2C(=O)N1c1ccccc1 (stereo not given) | -1.72 (inactive) | 0.361 | 0.188 (inactive) | 1.05 (inactive) | -0.197 (inactive) | 0.975 (inactive) | -0.754 | -0.73 (inactive) | 0.251 (inactive) | -1.64
O=C1OCCC=C[C@H]2OC34C=CCN(Cn5nnc6ccccc65)C(=O)[C@H]3N(CCCO)C(=O)[C@@H]4C12 (stereo not given in full) | 1.24 (inactive) | -0.321 | 0.502 (inactive) | -1.23 (inactive) | 1.65 (inactive) | -1.32 (inactive) | 0.601 | 0.813 (inactive) | -0.341 (inactive) | -1.35
